Reference: PubChem BioAssay (Tox21)
Records with an inconclusive call do not appear. The source made the active and inactive calls. Unless noted, the call rests on the fitted dose curve; in most records, active means well fitted curve in the direction sought with a large enough effect in the repeat runs; inconclusive means weak or mixed curves; inactive means no such curve, though single readings can be large; an effect the other way counts as inactive or inconclusive.

What was measured:
[1] = A CellTox Green Cytotoxicity Assay to monitor cytotoxicity in HEK293 cells - 32 hour (AID 1224881); further: nearly all actives have a fitted effect of over 40% in size
Method in brief: (§1)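 HEK293 cells, 600/well, were preincubated 5 hours and then exposed to compounds at 37 C for up to 40 hours. A cell-impermeant cyanine dye staining dead-cell DNA was read by fluorescence at 0, 8, 16, 24, 32 and 40 h time points.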

[2] = A CellTox Green Cytotoxicity Assay to monitor cytotoxicity in HepG2 cells - 0 hour (AID 1224882); further: nearly all actives have a fitted effect of over 35% in size
Method in brief: (§2)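 HepG2 cells, 600/well, preincubated 5 h with CellTox Green dye, then exposed to Tox21 compounds in DMSO at 37 C for up to 40 h. Dead-cell DNA fluorescence read at the indicated time point.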

[3] = A CellTox Green Cytotoxicity Assay to monitor cytotoxicity in HepG2 cells - 32 hour (AID 1224883); further: nearly all actives have a fitted effect of over 50% in size
Method in brief: as §2

[4] = A CellTox Green Cytotoxicity Assay to monitor cytotoxicity in HEK293 cells - 8 hour (AID 1224884); further: nearly all actives have a fitted effect of over 35% in size
Method in brief: as §1

[5] = qHTS RealTime-Glo MT Cell Viability Assay in HepG2 cells - 16 hour (AID 1224885); further: nearly all actives have a fitted effect of over 50% in size
Method in brief: (§3)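 HepG2 cells (600/well) were dispensed with RealTime-Glo reagents, incubated 5 h at 37 °C, then treated with compounds in DMSO for up to 40 h. Nonlytic NanoLuc luminescence reflecting viable cells was read at each stated time point.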

[6] = qHTS RealTime-Glo MT Cell Viability Assay in HEK293 cells - 24 hour (AID 1224886); further: top concentration of the series differs between compounds; nearly all actives have a fitted effect of over 50% in size
Method in brief: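 HEK293 cells seeded with NanoLuc/prosubstrate reagent, rested 5 h at 37 C, then dosed and kept at 37 C up to 40 h. Nonlytic real-time luminescence from viable cells read at 0, 8, 16, 24, 32 and 40 h.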

[7] = qHTS RealTime-Glo MT Cell Viability Assay in HEK293 cells - 8 hour (AID 1224887); further: top concentration of the series differs between compounds; nearly all actives have a fitted effect of over 50% in size
Method in brief: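 600 cells/well were plated with the nonlytic NanoLuc/prosubstrate reagent, pre-incubated 5 h, then given 23 nL of compound in DMSO. Incubation at 37 C for 40 h, with luminescence from viable-cell-reduced substrate read repeatedly from 0 h.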

[8] = A CellTox Green Cytotoxicity Assay to monitor cytotoxicity in HEK293 cells - 16 hour (AID 1224888); further: nearly all actives have a fitted effect of over 35% in size
Method in brief: as §1

[9] = qHTS RealTime-Glo MT Cell Viability Assay in HepG2 cells - 0 hour (AID 1224889); further: nearly all actives have a fitted effect of over 50% in size
Method in brief: as §3

[10] = A CellTox Green Cytotoxicity Assay to monitor cytotoxicity in HepG2 cells - 8 hour (AID 1224890); further: nearly all actives have a fitted effect of over 45% in size
Method in brief: as §2

[11] = qHTS assay to identify small molecule antagonists of the estrogen receptor alpha (ER-alpha) signaling pathway using the BG1 cell line in the presence of 0.1 nM 17-beta-estradiol - cell viability counter screen (AID 1259241); further: nearly all actives have a fitted effect of over 40% in size
Method in brief: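 Viability in VM7Luc4E2 cells after 22 hr compound exposure under 0.1 nM 17beta-estradiol stimulation, by CellTiter-Fluor.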

[12] = qHTS assay to identify small molecule antagonists of the androgen receptor (AR) signaling pathway using the MDA cell line in the presence of 0.5 nM R1881 - cell viability counter screen (AID 1259242); further: nearly all actives have a fitted effect of over 45% in size
Method in brief: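 MDA-kb2 cells (MMTV-luciferase, AR/GR responsive) were treated with compounds plus 0.5 nM R1881 (final) for 16 hr at 37C, 0% CO2. Viability was then read in the same wells as live-cell protease fluorescence (CellTiter-Fluor, 30 min).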

[13] = target: Estrogen receptor (Homo sapiens) (UniProt P03372); test: qHTS assay to identify small molecule antagonists of the estrogen receptor alpha (ER-alpha) signaling pathway using the BG1 cell line in the presence of 0.1 nM 17-beta-estradiol (AID 1259244); further: nearly all actives have a fitted effect of over 50% in size
Method in brief: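 VM7Luc4E2 cells (endogenous full-length ER-alpha, 4×ERE-luciferase), kept 5 days in phenol red-free, charcoal-stripped FBS medium; 4,000 cells/well. Compounds added with 0.1 nM (final) 17beta-estradiol, 22 hr at 37C; luminescence read with ONE-Glo after 30 min.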

[14] = qHTS assay to identify small molecule phospholipidosis (PLD) inducers (AID 1259344; active means well fitted curve in the direction sought with a large enough effect; an effect the other way counts as inactive or inconclusive)
Method in brief: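 HepG2 cells on collagen I, attached 4 h at 37 C, were co-treated with compound and LipidTOX Red dye for 24 h at 37 C, then fixed with paraformaldehyde plus Hoechst 33342 and imaged by high-content microscopy for phospholipid accumulation.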

[15] = qHTS assay to identify small molecule HDAC inhibitors (AID 1259364); further: top concentration of the series differs between compounds; nearly all actives have a fitted effect of over 45% in size
Method in brief: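 Wild-type HCT-116 cells, plated overnight at 37 C, exposed to compounds 2 hr at 37 C; luminogenic HDAC-Glo substrate then added 30 min at room temperature. Luminescence reports relative endogenous class I/II HDAC activity.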

[16] = qHTS assay to identify small molecule HDAC inhibitors - cell viability counter screen (AID 1259365)
Method in brief: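 Cytotoxicity was gauged in wild-type HCT-116 cells after a brief 2hr treatment with DMSO-dissolved compounds at 37C and 5% CO2, using CellTiter-Glo luminescence developed for 30min at room temperature.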

[17] = qHTS assay to identify small molecule agonists of the sonic hedgehog signaling (Shh) pathway - cell viability counter screen (AID 1259366); further: nearly all actives have a fitted effect of over 50% in size
Method in brief: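 Stable Gli1-Luc NIH/3T3 clone, 2,000 cells/well. Compound exposure 24hr at 37C. Read-out: CellTiter-Fluor fluorescence.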

[18] = qHTS assay to identify small molecule antagonists of the sonic hedgehog signaling (Shh) pathway - cell viability counter screen (AID 1259367); further: nearly all actives have a fitted effect of over 55% in size
Method in brief: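 NIH/3T3-derived Gli1-Luc reporter cells (2,000 per well) rested 4 hr at 37 C, then received DMSO compounds plus conditioned medium. After 23 hr of treatment, CellTiter-Fluor was added for 1 hr at 37C and fluorescence read.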

[19] = qHTS assay to identify small molecule agonists of the sonic hedgehog signaling (Shh) pathway (AID 1259368; calls by dose curve;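 further: NIH/3T3-derived 3T3Gli1-Luc cells carrying a stable Gli1-driven firefly luciferase reporter; series mostly up to about 92 µM; nearly all actives have a fitted effect of over 15% in size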)
Method in brief: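 NIH/3T3-derived 3T3Gli1-Luc cells with stably integrated Gli1-driven firefly luciferase, 2,000 cells/well, compounds added after 4 hr. Incubated 24 hr at 37C, 5% CO2; luminescence read after 30 min with luciferase reagent at room temperature.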

[20] = target: Androgen receptor (Homo sapiens) (UniProt P10275); test: qHTS assay to identify small molecule antagonists of the androgen receptor (AR) signaling pathway using the MDA cell line in the presence of 0.5 nM R1881 (AID 1259243); further: nearly all actives have a fitted effect of over 50% in size
Method in brief: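 MDA-kb2 cells (MMTV-luciferase, responsive to AR and GR) at 3,000/well, rested 5 h at 37C, 0% CO2, then given compounds plus 0.5 nM R1881 (final) for 16 hr. Luciferase read with ONE-Glo after 30 min at room temperature.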

Measured: Potency

Sequence of Estrogen receptor (Homo sapiens) (P03372 whole entry, looked up): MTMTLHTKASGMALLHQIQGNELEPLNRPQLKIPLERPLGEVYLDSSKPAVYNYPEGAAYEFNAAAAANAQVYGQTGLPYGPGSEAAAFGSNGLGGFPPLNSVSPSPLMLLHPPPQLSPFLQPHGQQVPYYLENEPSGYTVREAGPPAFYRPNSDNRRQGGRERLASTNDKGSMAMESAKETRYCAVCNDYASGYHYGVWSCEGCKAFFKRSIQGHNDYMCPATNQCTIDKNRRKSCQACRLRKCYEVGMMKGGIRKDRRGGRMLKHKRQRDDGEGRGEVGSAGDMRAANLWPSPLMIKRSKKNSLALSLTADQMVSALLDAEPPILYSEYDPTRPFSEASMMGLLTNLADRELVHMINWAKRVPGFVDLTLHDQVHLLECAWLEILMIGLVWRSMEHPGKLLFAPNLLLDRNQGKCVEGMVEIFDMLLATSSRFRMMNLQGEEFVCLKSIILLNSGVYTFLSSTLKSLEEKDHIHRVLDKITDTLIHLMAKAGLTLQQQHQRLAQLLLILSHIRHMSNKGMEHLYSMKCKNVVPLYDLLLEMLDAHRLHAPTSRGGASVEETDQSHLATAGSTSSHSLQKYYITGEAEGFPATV
Sequence of Androgen receptor (Homo sapiens) (P10275 whole entry, looked up): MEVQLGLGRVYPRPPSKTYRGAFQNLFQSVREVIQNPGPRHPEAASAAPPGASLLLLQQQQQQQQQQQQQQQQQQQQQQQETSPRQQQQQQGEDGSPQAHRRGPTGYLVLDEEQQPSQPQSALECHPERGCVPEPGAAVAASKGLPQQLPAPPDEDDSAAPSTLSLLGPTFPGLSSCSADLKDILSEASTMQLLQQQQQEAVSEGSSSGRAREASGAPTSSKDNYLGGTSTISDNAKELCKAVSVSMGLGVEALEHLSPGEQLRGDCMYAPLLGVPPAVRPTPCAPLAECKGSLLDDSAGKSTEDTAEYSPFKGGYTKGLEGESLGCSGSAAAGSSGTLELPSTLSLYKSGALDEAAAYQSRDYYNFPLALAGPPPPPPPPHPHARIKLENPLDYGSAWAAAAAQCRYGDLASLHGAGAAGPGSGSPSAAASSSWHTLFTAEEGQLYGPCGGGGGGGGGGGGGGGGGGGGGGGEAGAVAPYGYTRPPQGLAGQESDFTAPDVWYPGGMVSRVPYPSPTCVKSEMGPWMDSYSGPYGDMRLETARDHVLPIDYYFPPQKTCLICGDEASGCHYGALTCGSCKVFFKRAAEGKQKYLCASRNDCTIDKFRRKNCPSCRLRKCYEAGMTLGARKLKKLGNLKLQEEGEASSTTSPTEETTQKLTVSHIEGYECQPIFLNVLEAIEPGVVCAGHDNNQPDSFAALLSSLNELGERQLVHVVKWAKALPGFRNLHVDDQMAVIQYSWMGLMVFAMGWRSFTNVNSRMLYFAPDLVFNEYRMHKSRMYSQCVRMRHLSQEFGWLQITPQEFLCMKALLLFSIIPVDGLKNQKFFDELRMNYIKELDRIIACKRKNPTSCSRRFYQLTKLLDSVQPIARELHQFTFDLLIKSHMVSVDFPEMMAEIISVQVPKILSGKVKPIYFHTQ

C[C@]12C=CC(=O)C=C1CC[C@@H]1[C@@H]2CC[C@@]2(C)[C@H]1CC[C@]2(C)O
not listed: [19] | [20]
inactive: all other assays above

S=C=S
not listed: [20]
inactive: all other assays above

CC[C@@H](CO)NC(=O)[C@@H]1C=C2c3cccc4[nH]cc(c34)C[C@H]2N(C)C1
not listed: [14]
inactive: all other assays above

C=CCCC#N
not listed: [14] | [19] | [20]
inactive: all other assays above

ClCC1CO1 (centres undefined)
not listed: [20]
inactive: all other assays above

C=C(Cl)CCl
not listed: [14] | [20]
inactive: all other assays above

COP(=O)(O)OC
not listed: [14]
inactive: all other assays above

CCC1(c2ccccc2)CCC(=O)NC1=O (centres undefined)
not listed: [14] | [15]
inactive: all other assays above

O=C(NC(O)C(Cl)(Cl)Cl)NC(O)C(Cl)(Cl)Cl (centres undefined)
not listed: [20]
inactive: all other assays above

Nc1c(Cl)c(F)nc(OCC(=O)O)c1Cl
not listed: [14]
inactive: all other assays above

CC(C)(C)C(=O)Cl
not listed: [14] | [20]
inactive: all other assays above

CN1C(=O)COc2c(C(=O)NC3CN4CCC3CC4)cc(Cl)cc21 (centres undefined)
not listed: [20]
inactive: all other assays above

Cc1ccc(S(=O)(=O)N[C@@H](CCCCN)C(=O)CCl)cc1
not listed: [14]
inactive: all other assays above

Cc1cc(OC(=O)N(C)C)nn1C(=O)N(C)C
not listed: [14] | [20]
inactive: all other assays above

CCN(CC)C1CCCCC1
not listed: [14] | [17] | [19]
inactive: all other assays above

C=C(C)[C@H]1CN[C@H](C(=O)O)[C@H]1CC(=O)O
not listed: [15] | [20]
inactive: all other assays above
